Results on nine compounds are retold here after PubChem BioAssay (Tox21).

Several values for one entry are separate records, joined by “and”; a condition that tells them apart may be missing. Identical values can stand only once. Records with an inconclusive call do not appear. Where a structure was tested more than once in an assay, its records may differ in their call. Activity calls are given as the source filed them. Unless noted, the call rests on the fitted dose curve; in most records, active means well fitted curve in the direction sought with a large enough effect in the repeat runs; inconclusive means weak or mixed curves; inactive means no such curve, though single readings can be large; an effect the other way counts as inactive or inconclusive.

Test [1] in a line: qHTS assay to identify small molecule antagonists of the constitutive androstane receptor (CAR) signaling pathway - cell viability counter screen (AID 1224837). Further: series mostly up to about 92 µM; nearly all actives have a fitted effect of over 45% in size. In short, it runs like this: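 Using CellTiter-Fluor, viability is scored in HepG2 cells stably carrying hCAR and a 2.2kb CYP2B6 reporter after 23 hr compound exposure across 15 concentrations, with CITCO present at 50 nM.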
For orientation: qHTS replaces the single test concentration by a dilution series.

The target in test [2] is Nuclear receptor subfamily 1 group I member 3 (Homo sapiens) (UniProt Q14994). Briefly: qHTS assay to identify small molecule antagonists of the constitutive androstane receptor (CAR) signaling pathway (AID 1224838).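 Further: HepG2 cells stably expressing hCAR with CYP2B6 luciferase reporter stimulated by CITCO; nearly all actives have a fitted effect of over 40% in size.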 A digest of the protocol:
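Reporter luminescence was quantified after 24 h exposure of hCAR/CYP2B6-2.2kb double-stable HepG2 cells to compounds at 15 concentrations in the presence of 50 nM CITCO final.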

For test [3] the target is unchanged. Briefly: qHTS assay to identify small molecule agonists of the constitutive androstane receptor (CAR) signaling pathway (AID 1224839). Further: nearly all actives have a fitted effect of over 15% in size. Further: potency means the concentration at half of the fitted maximal effect. On activation: series mostly up to about 92 µM. In short, it runs like this:
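Cells were plated and incubated 4 hrs, then dosed with compounds at 15 concentrations. PK11195 was added to 0.75 uM final. After 24 hrs at 37 C, luciferase luminescence was measured.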

Test [4] can be described thus: qHTS assay to identify small molecule antagonists of the estrogen related receptor signaling pathway with the pleiotropic PPARgamma coactivator (PGC) from Tox21 10K library - cell viability counter screen (AID 1224840; active means well fitted cell-killing curve with a large enough effect in the repeat runs, not every such curve was filed as active; further: nearly all actives have a fitted effect of over 40% in size). In short, it runs like this: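 Here the PGC/ERR cells serve as a cytotoxicity control: they are exposed to compounds for 17.5 hours at 37 C, and live-cell signal is quantified using CellTiter-Fluor fluorescence.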

The target in test [5] is Thyrotropin receptor (Homo sapiens) (UniProt P16473). Briefly: qHTS assay to identify small molecule agonists of the thyroid stimulating hormone receptor (TSHR) signaling pathway (AID 1224843; calls by dose curve; further: nearly all actives have a fitted effect of over 45% in size). A digest of the protocol: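 TSHR-HEK293 cells in agonist mode, 30 min room-temperature step, then cAMP measured by competitive HTRF (cAMP-d2 with anti-cAMP cryptate) after 1 h at room temperature. Tested at 15 concentrations in triplicate.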

A short description of test [6]: qHTS assay to identify small molecule agonists of the hypoxia (HIF-1) signaling pathway - cell viability counter screen (AID 1224844; calls by dose curve; further: nearly all actives have a fitted effect of over 50% in size). In short, it runs like this: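 Multiplexed with the HRE beta-lactamase assay, this viability read used CellTiter-Glo luminescence (30 min, RT) on HRE-bla ME-180 cells treated 17 hrs with compounds in 0.5% dialyzed FBS medium.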
Test [7] is described as follows: qHTS assay to identify small molecule agonists of the hypoxia (HIF-1) signaling pathway (AID 1224846; active means well fitted activation curve with a large enough effect in the signal ratio in the repeat runs, not every such curve was filed as active; the % refers to the signal ratio). In short, it runs like this: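 Hypoxia-pathway activation was scored as increased beta-lactamase from an HRE-controlled reporter in ME-180 cells; plated at 2,000 cells per well with 0.5% dialyzed FBS, they were exposed 17 hrs to compounds and then given CCF4-AM.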

The nature of test [8]: qHTS assay to identify small molecule agonists of H2AX - cell viability counter screen (AID 1224847; calls by dose curve; further: top concentration of the series differs between compounds; nearly all actives have a fitted effect of over 30% in size). A digest of the protocol: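 Cytotoxicity counter screen in wild-type CHO-K1 cells: a 3 hr compound treatment at 37C across 15 concentrations, followed by CellTiter-Glo luminescence to gauge viable cells.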
Test [9] in a line: qHTS RealTime-Glo MT Cell Viability Assay in HepG2 cells - 24 hour (AID 1224867). Further: nearly all actives have a fitted effect of over 50% in size. In short, it runs like this:
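HepG2 cells (600/well) were dispensed with RealTime-Glo reagents, incubated 5 h at 37 °C, then treated with compounds in DMSO for up to 40 h. Nonlytic NanoLuc luminescence reflecting viable cells was read at each stated time point.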

Test [10] is described as follows: qHTS RealTime-Glo MT Cell Viability Assay in HEK293 cells - 32 hour (AID 1224868). Further: top concentration of the series differs between compounds; nearly all actives have a fitted effect of over 50% in size. A digest of the protocol:
(§1)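 HEK293 cells seeded with NanoLuc/prosubstrate reagent, rested 5 h at 37 C, then dosed and kept at 37 C up to 40 h. Nonlytic real-time luminescence from viable cells read at 0, 8, 16, 24, 32 and 40 h.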

Test [11] can be described thus: A CellTox Green Cytotoxicity Assay to monitor cytotoxicity in HEK293 cells - 0 hour (AID 1224869). Further: nearly all actives have a fitted effect of over 50% in size. Further: potency means the concentration at half of the fitted maximal effect. A digest of the protocol: (§2)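 Seeding of HEK293 cells together with cytotoxicity dye preceded a 5 h incubation at 37 C/5% CO2. Test compounds in DMSO were then added and fluorescence monitored across 40 h.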
Test [12] is described as follows: qHTS RealTime-Glo MT Cell Viability Assay in HepG2 cells - 40 hour (AID 1224870). Further: nearly all actives have a fitted effect of over 50% in size. In short, it runs like this:
(§3)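 HepG2 cells (600/well) mixed with RealTime-Glo MT reagent, settled 5 h at 37 C/5% CO2 before compound addition. Nonlytic NanoLuc luminescence from viable-cell prosubstrate reduction read repeatedly during 40 h treatment at 37 C.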

Test [13] can be described thus: qHTS RealTime-Glo MT Cell Viability Assay in HEK293 cells - 16 hour (AID 1224872). In short, it runs like this: as §1
Test [14] can be described thus: qHTS RealTime-Glo MT Cell Viability Assay in HepG2 cells - 8 hour (AID 1224873). Further: nearly all actives have a fitted effect of over 55% in size. A digest of the protocol: as §3
Test [15] is described as follows: A CellTox Green Cytotoxicity Assay to monitor cytotoxicity in HEK293 cells - 40 hour (AID 1224871). Further: nearly all actives have a fitted effect of over 45% in size. Further: potency means the concentration at half of the fitted maximal effect. In short, it runs like this: as §2
The nature of test [16]: qHTS assay to identify small molecule agonists of H2AX (AID 1224845; active means well fitted activation curve with a large enough effect in the signal ratio in the repeat runs, not every such curve was filed as active; the % refers to the signal ratio). In short, it runs like this:
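Wild-type CHO-K1 cells, plated overnight, exposed 3hr at 37C to 15 concentrations (0.76% DMSO final). Lysed, then HTRF anti-pH2AX (S139) cryptate and anti-H2AX-d2 antibodies, 24 hr room temperature; 665/620 nm emission read.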

Sequence of Thyrotropin receptor (Homo sapiens) (P16473 whole entry, looked up): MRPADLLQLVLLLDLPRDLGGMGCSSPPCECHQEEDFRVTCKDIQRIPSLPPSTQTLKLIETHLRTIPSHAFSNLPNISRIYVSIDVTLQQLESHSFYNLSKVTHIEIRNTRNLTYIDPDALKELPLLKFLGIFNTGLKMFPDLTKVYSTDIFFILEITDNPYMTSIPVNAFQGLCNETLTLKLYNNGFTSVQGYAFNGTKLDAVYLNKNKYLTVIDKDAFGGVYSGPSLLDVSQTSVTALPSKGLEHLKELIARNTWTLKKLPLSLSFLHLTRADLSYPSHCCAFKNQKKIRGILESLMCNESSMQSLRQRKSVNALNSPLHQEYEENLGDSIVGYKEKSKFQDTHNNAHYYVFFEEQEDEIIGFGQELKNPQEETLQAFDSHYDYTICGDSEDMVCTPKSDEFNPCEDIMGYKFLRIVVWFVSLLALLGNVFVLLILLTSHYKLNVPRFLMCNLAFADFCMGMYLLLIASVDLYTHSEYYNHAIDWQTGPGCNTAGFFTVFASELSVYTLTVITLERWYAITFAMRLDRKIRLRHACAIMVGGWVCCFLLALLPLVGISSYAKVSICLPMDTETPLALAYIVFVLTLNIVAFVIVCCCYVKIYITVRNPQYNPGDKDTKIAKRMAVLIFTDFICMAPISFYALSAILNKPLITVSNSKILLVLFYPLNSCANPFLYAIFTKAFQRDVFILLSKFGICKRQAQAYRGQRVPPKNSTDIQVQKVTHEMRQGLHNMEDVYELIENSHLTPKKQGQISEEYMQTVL
Sequence of Nuclear receptor subfamily 1 group I member 3 (Homo sapiens) (Q14994 whole entry, looked up): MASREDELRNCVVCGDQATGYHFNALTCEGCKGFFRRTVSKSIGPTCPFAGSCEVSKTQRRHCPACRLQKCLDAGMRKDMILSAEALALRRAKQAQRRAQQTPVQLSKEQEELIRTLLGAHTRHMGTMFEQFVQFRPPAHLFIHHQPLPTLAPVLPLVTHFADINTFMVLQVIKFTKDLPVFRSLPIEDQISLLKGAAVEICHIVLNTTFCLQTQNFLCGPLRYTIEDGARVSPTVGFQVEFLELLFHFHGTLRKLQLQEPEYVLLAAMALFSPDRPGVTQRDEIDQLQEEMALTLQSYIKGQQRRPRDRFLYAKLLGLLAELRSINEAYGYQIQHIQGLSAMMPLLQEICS

Turning to `c1ccc2c(c1)oc1ccccc12`, the Potency result in test [1], in [2], in test [3], in test [4], in [5] and in test [6] was “inactive” throughout. Besides, the Potency entry in [8], in [10] and in [11] was “inactive” each time. In addition, the compound was classed as inactive in test [7], in test [9], in test [12], in test [13] and in test [14].

In the case of `Clc1ccc(Cl)cc1`, the Potency result in test [1], in [2], in test [3], in test [4], in test [5] and in test [6] was “inactive” each time. Moreover, the Potency result in test [8], in test [10], in [11] and in [15] was “inactive” in each case. Also, the outcome in [7], in test [9], in test [12], in test [13] and in test [14] was inactive.

For `C=CCO`, the Potency result in [1], in test [2], in [3], in [4], in test [5] and in test [6] was “inactive” each time. The Potency entry in test [8] and in [10] was “inactive” throughout. Further, the call in test [7], in test [9] and in [13] was inactive. For the same compound, the Potency result is “inactive and 43.6 µM (active)” in test [11]; “inactive and 34.7 µM (active)” in test [15].

With `[N-]=[N+]=[N-]`, the Potency result in test [1], in [2], in [3], in [4], in test [5] and in [6] was “inactive” each time. Besides, the Potency entry in [16], in test [8], in [10], in test [11] and in test [15] was “inactive” each time. The call in [7], in test [9] and in test [13] was inactive.

As to `Clc1ccccc1Cl`, the Potency entry in [1], in test [2], in test [3], in test [4], in test [5] and in test [6] was “inactive” in each case. The Potency entry in test [16], in [8], in [10], in [11] and in test [15] was “inactive” in each case. The call in test [7], in test [9], in test [13] and in test [14] was inactive.

As to `CCNc1nc(NC(C)C)nc(SC)n1`, the Potency entry in [1], in [2], in [4], in test [5], in test [6] and in test [16] was “inactive” throughout. For the same compound, the Potency entry in test [8], in test [10], in test [11] and in [15] was “inactive” each time. In addition, the Potency in test [3] was 48.6 µM (active). The compound was called inactive in test [7], in test [9], in [13] and in test [14].

As to `c1ccc(OP(Oc2ccccc2)Oc2ccccc2)cc1`, the Potency result in test [1], in test [2], in test [3], in test [4], in test [5] and in test [6] was “inactive” throughout. In addition, the Potency result in test [16], in test [10], in [11] and in [15] was “inactive” in each case. Further, the compound was classed as inactive in test [7], in test [9], in test [13] and in [14].

Take `Oc1ccccc1Cl`: the Potency entry in [1], in [2], in [3], in test [4], in test [5] and in test [6] was “inactive” throughout. For the same compound, the Potency entry in test [16], in test [10], in test [11] and in [15] was “inactive” throughout. In addition, the compound was classed as inactive in test [7], in [9], in [12], in [13] and in test [14].

In the case of `Cc1cc(Cl)ccc1O`, the Potency entry in test [1], in [2], in [3], in test [4], in test [5] and in test [6] was “inactive” in each case. In addition, the Potency result in [16], in test [10], in test [11] and in [15] was “inactive” each time. The call in test [7], in test [9], in test [12] and in test [13] was inactive.
